{
  "source": "the supplement of paper PMC4237247",
  "data": [
    {"test_system": "HeLa", "experiment": "percent cells in G1/S phase; higher = more G1/S content", "conditions": "10 µM; 20 h; hit class: G2/M-phase inhibitor", "experimental": "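HTS of 79,827 drug-like compounds at 10 uM. HeLa cells in 384-well plates were treated for 20 h, fixed, stained with Vybrant DyeCycle Green and scanned on an Acumen eX3 cytometer to give per-well cell cycle profiles. Only G2/M hits (>=67% G2/M) are listed.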", "units": {"percent cells in G1/S phase": "%"}, "values": [
      {"smiles": "CC(=O)O[C@H]1C(=O)[C@@]2(C)[C@H]([C@H](OC(=O)c3ccccc3)[C@]3(O)C[C@H](OC(=O)[C@H](O)[C@@H](NC(=O)c4ccccc4)c4ccccc4)C(C)=C1C3(C)C)[C@]1(OC(C)=O)CO[C@@H]1C[C@@H]2O", "note": "[Paclitaxel]", "percent cells in G1/S phase": 16.5},
      {"smiles": "COc1cc(-c2onc3ccc(Cl)cc23)cc(OC)c1OC", "percent cells in G1/S phase": 15.6},
      {"smiles": "CC(=O)Nc1ccc(Nc2nc(-c3c(C)nc4ccccn34)cs2)cc1", "percent cells in G1/S phase": 14.3},
      {"smiles": "COC(=O)Nc1nc2cc(C(=O)c3ccccc3)ccc2[nH]1", "note": "[Mebendazole]", "percent cells in G1/S phase": 22.1},
      {"smiles": "COC(=O)Nc1nc2ccc(SC(C)C)cc2[nH]1", "note": "[Methiazole]", "percent cells in G1/S phase": 19.6},
      {"smiles": "O=C(CSc1nc2ccc([N+](=O)[O-])cc2s1)c1ccc(Cl)cc1", "percent cells in G1/S phase": 22.6},
      {"smiles": "COc1ccccc1NC1=CC(=O)CC(c2ccccc2)C1", "note": "(centres undefined)", "percent cells in G1/S phase": 21.6},
      {"smiles": "COc1cc(NS(=O)(=O)c2ccc(NC(C)=O)cc2)c(OC)cc1Cl", "percent cells in G1/S phase": 23.2},
      {"smiles": "CCN(CC)CCN1C(=O)C(=O)C(=C(O)c2ccccc2)C1c1ccccc1F", "note": "(centres undefined)", "percent cells in G1/S phase": 20.9},
      {"smiles": "COc1ccc(/C=C/c2ccc3cccc(O)c3n2)cc1C", "percent cells in G1/S phase": 22.4},
      {"smiles": "COC(=O)Nc1nc2cc(Sc3ccccc3)ccc2[nH]1", "note": "[Fenbendazole]", "percent cells in G1/S phase": 26.3},
      {"smiles": "O=c1[nH]c(/C=C/c2ccccc2F)nc2ccccc12", "percent cells in G1/S phase": 19.2},
      {"smiles": "O=C(O)c1ccccc1SC1CC(=O)N(c2ccc(Br)cc2)C1=O", "note": "(centres undefined)", "percent cells in G1/S phase": 17.9},
      {"smiles": "O=c1[nH]c(/C=C/c2ccccc2)nc2ccccc12", "percent cells in G1/S phase": 24.1}
    ]}
  ]
}
